The values that follow come from ChEMBL document CHEMBL3988442, “University of Dundee, Small-Polar-MMV Screening Library” (2021).

For some assays here: Entries with a potency or affinity are not part of this list.

Design in all cases: scale not given: direction of the effect not stated beside the values
Assay [1] addresses Protein translocase subunit SecA (Escherichia coli (strain K12)) (UniProt P10408). Briefly: Assay to Identify E. coli SecA ATPase Inhibitors. Format: functional. To be noted: 30 µM.
In assay [2] the target is T1, Ubiquitin-activating enzyme e1, putative (Leishmania donovani (strain BPK282A1)) (UniProt E9BSI1).
T1 sequence (whole entry): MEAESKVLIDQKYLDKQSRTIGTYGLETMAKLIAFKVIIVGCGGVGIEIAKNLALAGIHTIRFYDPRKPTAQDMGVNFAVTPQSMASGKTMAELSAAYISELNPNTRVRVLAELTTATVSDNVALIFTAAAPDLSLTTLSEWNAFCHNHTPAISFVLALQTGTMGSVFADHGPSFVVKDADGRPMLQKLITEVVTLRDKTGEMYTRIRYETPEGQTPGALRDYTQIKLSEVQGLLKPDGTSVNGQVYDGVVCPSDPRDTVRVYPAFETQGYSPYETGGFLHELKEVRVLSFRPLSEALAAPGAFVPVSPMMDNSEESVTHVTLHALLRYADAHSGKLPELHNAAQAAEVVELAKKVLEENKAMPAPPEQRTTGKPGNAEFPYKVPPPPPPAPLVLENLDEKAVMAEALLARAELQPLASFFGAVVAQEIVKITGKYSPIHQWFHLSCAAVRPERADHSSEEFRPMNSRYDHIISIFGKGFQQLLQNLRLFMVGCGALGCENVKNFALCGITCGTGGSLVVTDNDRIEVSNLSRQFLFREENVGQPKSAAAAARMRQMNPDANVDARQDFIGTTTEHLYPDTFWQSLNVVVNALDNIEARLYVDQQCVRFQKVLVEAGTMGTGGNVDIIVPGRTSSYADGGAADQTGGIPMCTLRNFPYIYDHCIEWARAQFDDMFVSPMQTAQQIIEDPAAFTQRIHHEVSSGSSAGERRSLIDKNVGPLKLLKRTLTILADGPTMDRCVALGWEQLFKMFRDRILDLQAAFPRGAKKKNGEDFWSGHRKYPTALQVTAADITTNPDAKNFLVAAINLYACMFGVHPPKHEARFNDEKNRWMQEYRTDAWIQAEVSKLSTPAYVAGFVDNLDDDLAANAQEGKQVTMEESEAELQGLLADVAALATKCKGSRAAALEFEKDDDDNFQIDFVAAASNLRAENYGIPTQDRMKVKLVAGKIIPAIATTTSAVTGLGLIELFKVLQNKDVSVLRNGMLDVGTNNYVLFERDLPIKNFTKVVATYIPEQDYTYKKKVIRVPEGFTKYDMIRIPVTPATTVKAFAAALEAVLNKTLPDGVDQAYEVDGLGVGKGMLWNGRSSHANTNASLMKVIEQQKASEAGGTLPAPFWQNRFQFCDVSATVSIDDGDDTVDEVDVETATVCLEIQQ
Description: Leishmania donovani Ubiquitin Activating Enzyme (LdE1). The settings on record: 30 µM. Format: functional.

The target in assay [3] is T2, Aspartate--tRNA(Asp/Asn) ligase (Mycobacterium tuberculosis (strain ATCC 25618 / H37Rv)) (UniProt P9WFW3). Further: in the data most compounds retested in dose-response had high values.
T2 sequence (whole entry): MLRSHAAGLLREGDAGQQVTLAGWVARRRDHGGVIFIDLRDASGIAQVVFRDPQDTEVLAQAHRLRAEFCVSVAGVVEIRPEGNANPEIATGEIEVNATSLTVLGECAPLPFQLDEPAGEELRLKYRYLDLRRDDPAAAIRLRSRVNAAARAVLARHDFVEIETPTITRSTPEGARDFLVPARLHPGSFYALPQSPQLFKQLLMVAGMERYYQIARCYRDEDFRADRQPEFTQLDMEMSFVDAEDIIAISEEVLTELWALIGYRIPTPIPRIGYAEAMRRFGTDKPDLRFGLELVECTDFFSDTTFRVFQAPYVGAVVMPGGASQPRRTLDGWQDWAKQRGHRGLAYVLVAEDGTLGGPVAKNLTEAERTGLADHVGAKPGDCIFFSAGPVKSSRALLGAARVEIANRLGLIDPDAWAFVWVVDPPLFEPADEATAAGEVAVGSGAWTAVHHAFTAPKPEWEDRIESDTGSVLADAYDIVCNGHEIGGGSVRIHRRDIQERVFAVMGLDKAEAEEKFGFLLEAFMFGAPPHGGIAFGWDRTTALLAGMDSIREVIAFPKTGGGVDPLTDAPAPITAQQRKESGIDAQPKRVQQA
Description: Assay for Asp RNA synthetase-1 from Mycobacterium tuberculosis. It counts as functional. The settings on record: 30 µM.

Assay [4] deals with AMP-activated protein kinase, AMPK (Homo sapiens) (UniProt P54646+O43741+P54619+Q9UGJ0+Q9Y478+Q13131+Q9UGI9). Description: AMP-dependent Kinase enzyme assay. An in vitro enzyme assay that detects ADP turnover that is directly proportional to AMPK activity. This uses naive AMPK that is activated during the assay with MK-8722. It counts as functional. The settings on record: 30 µM.

For assay [5], the target named is Sialic acid-binding Ig-like lectin 9 (Homo sapiens) (UniProt Q9Y336). Briefly: Hs-Siglec9 ALPHAscreen SOP 20170721. To be noted: 10 µM. On the technique in general: Alpha assays give light when donor and acceptor beads are brought close together.
Sequence of Sialic acid-binding Ig-like lectin 9 (Homo sapiens) (Q9Y336 whole entry): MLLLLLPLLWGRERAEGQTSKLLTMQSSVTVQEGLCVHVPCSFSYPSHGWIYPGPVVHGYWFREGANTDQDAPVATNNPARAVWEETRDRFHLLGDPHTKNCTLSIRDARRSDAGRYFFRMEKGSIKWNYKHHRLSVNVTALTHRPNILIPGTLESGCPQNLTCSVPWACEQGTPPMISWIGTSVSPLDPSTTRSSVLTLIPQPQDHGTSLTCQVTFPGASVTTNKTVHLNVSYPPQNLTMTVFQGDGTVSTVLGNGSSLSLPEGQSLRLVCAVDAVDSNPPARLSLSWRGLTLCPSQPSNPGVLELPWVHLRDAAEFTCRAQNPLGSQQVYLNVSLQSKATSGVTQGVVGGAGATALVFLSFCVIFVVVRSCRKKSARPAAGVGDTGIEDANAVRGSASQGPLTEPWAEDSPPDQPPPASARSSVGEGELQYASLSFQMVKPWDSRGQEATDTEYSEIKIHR
In a further assay the test system is Trypanosoma cruzi. Briefly: Trypanosoma cruzi phosphomannomutase and mannose-1-phosphate guanylyltransferase assay. It counts as functional. The settings on record: 10 µM.
Assay [6] has as its target T3, Arginase-2, mitochondrial (Homo sapiens) (UniProt P78540).
T3 sequence (whole entry): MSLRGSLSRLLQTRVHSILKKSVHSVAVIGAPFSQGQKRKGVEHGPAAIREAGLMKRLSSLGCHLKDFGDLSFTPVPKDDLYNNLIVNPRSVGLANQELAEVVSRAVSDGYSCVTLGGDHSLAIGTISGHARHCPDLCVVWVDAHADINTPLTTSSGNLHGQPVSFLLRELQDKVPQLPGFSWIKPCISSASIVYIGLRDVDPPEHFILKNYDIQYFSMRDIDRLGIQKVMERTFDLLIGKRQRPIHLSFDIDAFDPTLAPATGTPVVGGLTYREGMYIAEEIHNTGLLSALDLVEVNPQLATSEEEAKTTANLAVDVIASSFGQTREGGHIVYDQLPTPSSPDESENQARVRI
Description: in vitro enzyme assay to detect the production of urea directly proportional to the activity of Arginase II. Further: in the data most compounds retested in dose-response had high values. It counts as functional. To be noted: 33.3 µM.

The target of assay [7] is T4, Proteasome subunit beta (Trypanosoma cruzi) (UniProt O96673).
T4 sequence (whole entry): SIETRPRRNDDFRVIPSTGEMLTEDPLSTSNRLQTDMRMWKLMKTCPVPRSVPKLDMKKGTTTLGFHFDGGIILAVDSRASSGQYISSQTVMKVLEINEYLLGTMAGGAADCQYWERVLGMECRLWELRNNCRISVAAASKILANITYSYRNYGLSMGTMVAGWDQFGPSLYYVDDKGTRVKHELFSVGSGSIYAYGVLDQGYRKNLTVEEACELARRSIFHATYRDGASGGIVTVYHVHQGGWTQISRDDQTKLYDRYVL
Briefly: Trypanosoma cruzi proteasome chymotrypsin-like activity (TcProtChymo) assay. Further: in the data most compounds retested in dose-response had high values. The settings on record: 9.37 µM. It counts as functional.

For another assay, the species on record is Homo sapiens. Briefly: To identify inhibition of the IFN signalling (Jak-Stat) pathway via expression of an eGFP reporter gene under the control of an IFN-stimulated response element (ISRE) containing MxA promoter. Format: functional. The settings on record: 30 µM. On the technique in general: In a reporter assay the amount or activity of a reporter protein is the signal.

In assay [8] the target is Shiga toxin 2 (Escherichia coli O157:H7) (UniProt P09385+P09386). Briefly: E. coli 0.157:H7 Shiga Toxin SOP - stx2 screening assay. It counts as functional. The settings on record: 30 µM.
The target in assay [9] is T5, Tyrosyl-tRNA synthetase, putative (Trypanosoma cruzi (strain CL Brener)) (UniProt Q4DSP6).
T5 sequence (whole entry): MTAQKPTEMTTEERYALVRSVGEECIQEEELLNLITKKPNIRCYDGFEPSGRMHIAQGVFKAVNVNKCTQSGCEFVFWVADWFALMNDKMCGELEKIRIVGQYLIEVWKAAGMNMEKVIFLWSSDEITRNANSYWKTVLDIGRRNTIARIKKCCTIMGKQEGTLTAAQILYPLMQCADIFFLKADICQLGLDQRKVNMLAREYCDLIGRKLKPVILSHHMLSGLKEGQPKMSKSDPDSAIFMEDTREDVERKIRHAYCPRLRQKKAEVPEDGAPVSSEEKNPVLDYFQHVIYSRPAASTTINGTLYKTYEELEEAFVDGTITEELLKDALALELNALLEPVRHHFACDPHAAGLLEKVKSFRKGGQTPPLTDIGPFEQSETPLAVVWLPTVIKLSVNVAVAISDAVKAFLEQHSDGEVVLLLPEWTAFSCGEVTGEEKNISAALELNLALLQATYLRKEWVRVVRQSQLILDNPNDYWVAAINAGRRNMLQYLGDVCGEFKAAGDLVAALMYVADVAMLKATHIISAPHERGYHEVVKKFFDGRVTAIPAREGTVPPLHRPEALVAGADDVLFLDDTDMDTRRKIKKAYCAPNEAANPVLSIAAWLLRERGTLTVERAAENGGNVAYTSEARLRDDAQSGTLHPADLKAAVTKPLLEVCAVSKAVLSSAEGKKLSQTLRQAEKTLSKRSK
Description: Trypanosoma cruzi tyrosyl tRNA synthetase (TcYRS) _High Tyrosine SOP. Further: in the data most compounds retested in dose-response had high values. To be noted: 30 µM. It counts as functional.

Assay [10] deals with T5, Tyrosyl-tRNA synthetase, putative (Trypanosoma cruzi (strain CL Brener)). Description: Trypanosoma cruzi tyrosyl tRNA synthetase (TcYRS) SOP. Format: functional. The settings on record: 30 µM.
Assay [11] deals with Chromo domain-containing protein 1 (Saccharomyces cerevisiae (strain ATCC 204508 / S288c) (Baker's yeast)) (UniProt P32657). Description: ScCHD-1 Enzyme Inhibition Assay. Further: in the data most compounds retested in dose-response had high values. Format: functional. To be noted: 30 µM.
Sequence of Chromo domain-containing protein 1 (Saccharomyces cerevisiae (strain ATCC 204508 / S288c) (Baker's yeast)) (P32657 whole entry, the tested form may be a part): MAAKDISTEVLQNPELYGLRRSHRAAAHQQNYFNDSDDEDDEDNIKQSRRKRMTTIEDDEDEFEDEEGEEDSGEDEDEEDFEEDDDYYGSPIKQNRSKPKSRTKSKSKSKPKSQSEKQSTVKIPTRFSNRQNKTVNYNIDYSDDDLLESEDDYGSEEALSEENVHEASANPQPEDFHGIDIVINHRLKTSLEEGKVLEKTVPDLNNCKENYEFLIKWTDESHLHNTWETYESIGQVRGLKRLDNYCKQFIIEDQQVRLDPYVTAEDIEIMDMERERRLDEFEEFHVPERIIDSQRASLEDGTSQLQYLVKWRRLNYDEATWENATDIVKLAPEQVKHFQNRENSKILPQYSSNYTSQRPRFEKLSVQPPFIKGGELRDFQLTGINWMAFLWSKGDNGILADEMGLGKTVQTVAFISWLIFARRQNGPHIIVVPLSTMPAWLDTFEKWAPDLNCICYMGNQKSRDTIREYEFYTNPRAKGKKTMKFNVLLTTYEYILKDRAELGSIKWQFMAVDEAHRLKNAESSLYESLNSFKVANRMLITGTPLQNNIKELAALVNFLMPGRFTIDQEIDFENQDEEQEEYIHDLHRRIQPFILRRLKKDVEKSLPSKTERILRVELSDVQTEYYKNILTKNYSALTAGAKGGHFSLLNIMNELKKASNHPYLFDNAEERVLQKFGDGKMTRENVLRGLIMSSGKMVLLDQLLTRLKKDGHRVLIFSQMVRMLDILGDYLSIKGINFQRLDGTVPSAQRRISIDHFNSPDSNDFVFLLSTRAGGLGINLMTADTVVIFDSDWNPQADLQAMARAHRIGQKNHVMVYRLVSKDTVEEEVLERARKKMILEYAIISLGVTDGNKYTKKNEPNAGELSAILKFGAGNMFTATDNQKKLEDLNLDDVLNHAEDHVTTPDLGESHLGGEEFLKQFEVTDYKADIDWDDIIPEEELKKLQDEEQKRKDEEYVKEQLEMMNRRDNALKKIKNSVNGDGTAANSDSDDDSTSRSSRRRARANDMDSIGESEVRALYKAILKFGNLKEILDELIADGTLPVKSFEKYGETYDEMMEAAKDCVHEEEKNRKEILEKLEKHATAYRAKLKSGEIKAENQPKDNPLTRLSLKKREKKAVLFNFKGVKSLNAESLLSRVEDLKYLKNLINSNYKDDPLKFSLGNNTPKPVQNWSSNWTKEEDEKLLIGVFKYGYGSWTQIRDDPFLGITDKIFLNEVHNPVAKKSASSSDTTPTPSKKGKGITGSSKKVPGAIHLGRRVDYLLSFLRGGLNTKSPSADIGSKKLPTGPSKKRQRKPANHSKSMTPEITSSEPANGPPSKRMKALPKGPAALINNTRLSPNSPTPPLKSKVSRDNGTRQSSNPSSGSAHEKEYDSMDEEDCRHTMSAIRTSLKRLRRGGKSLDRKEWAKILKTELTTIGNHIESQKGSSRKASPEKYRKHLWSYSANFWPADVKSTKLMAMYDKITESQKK

Sequence of Protein translocase subunit SecA (Escherichia coli (strain K12)) (P10408 whole entry): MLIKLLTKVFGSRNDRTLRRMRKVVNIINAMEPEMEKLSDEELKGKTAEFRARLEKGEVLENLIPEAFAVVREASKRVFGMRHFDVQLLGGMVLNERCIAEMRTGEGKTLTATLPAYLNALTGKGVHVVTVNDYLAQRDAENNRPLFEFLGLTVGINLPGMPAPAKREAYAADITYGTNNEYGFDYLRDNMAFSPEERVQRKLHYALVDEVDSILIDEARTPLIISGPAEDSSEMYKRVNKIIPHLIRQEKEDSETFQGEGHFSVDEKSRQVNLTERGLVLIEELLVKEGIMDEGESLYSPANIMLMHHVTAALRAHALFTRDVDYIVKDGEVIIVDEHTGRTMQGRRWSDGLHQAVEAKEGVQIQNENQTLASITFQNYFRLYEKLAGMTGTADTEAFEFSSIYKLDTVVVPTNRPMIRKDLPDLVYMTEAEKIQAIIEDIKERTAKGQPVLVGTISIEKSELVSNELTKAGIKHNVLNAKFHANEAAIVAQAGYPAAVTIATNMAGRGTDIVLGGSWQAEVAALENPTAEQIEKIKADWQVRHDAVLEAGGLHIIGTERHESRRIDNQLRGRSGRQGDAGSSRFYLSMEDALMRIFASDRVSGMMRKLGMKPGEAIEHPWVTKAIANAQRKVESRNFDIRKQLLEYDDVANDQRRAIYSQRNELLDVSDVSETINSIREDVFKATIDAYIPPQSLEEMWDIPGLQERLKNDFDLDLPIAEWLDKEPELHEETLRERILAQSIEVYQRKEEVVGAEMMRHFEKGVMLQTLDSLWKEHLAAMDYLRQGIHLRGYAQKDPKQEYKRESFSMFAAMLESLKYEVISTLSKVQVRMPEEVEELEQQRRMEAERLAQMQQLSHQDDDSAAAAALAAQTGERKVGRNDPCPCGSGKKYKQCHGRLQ

In the case of `CCCN1CCN(Cc2nccn2CC)C(C)C1` (stereo not given), the Percent Effect in assay [1] is -1.91%; in assay [2] it was 13.5%; in assay [3], 1.06%; in assay [4], -5.87%; in assay [5], -10.4%; with Trypanosoma cruzi it was -2.54%. Further, the Percent Effect was -1.67% in assay [6]; 8.54% in assay [7]; 32.2% in the assay filed under Homo sapiens; -11.5% in assay [8]; 8.91% in [9]; 8.54% in assay [10]. Besides, in assay [11], the Percent Effect is -3.53%.
Take `CCc1nc(CNC(C)Cn2cccn2)cs1` (stereo not given): the Percent Effect was -1.58% in assay [1]; 13.5% in assay [2]; 5.32% in [3]; -19.1% in assay [4]; 12.1% in [5]; 2.36% in the assay on Trypanosoma cruzi. Also, the Percent Effect in assay [6] is -12%; in assay [7], 9.73%; in the assay filed under Homo sapiens it was 14.4%; in assay [8], 9.22%; in [9] it was 12.3%; in assay [10] it was 30.9%. In assay [11], the Percent Effect is -13.1%.
Turning to `Cc1noc([C@@H]2C[C@H]3CN(Cc4cc(C)on4)C[C@H]3O2)n1`, the Percent Effect in [1] is -0.923%; in [2], 10.4%; in assay [3], 2.67%; in [4] it was 5.31%; in assay [5] it was -5.26%; in the assay with Trypanosoma cruzi, -4.63%. Also, the Percent Effect in [6] was 9.68%; in [7], 12.4%; in the assay filed under Homo sapiens, 10.4%; in assay [8], -9.84%; in assay [9] it was 3.17%; in assay [10], 6.41%. Also, the Percent Effect in assay [11] is -8.87%.
On to `COc1ccccc1C1SCC(=O)Nc2n[nH]cc21` (stereo not given), for which the Percent Effect in assay [1] was -5.34%; in assay [2], 5.26%; in assay [3] it was 6.47%; in assay [4], 16.6%; in [5], -1.26%; in the assay on Trypanosoma cruzi, -2.63%. Also, the Percent Effect was 15.4% in assay [6]; 12.6% in assay [7]; -13.4% in the assay listed under Homo sapiens; 5.55% in [8]; 3.19% in assay [9]; 2.6% in assay [10]. Also, the Percent Effect in assay [11] was -2.61%.
Turning to `Cc1oc(-c2ccco2)nc1CC(=O)N1CCN(C2CCC2)CC1`, the Percent Effect is -7.4% in assay [1]; 7.79% in assay [2]; -0.115% in assay [3]; -1.25% in [4]; 1.16% in [5]; 1.08% in the assay with Trypanosoma cruzi. Besides, the Percent Effect turned out to be 4% in assay [6]; 12.8% in assay [7]; 2.52% in the assay filed under Homo sapiens; 24.8% in assay [8]; 0% in assay [9]; 7.06% in assay [10]. In addition, the Percent Effect in [11] is -19%.
